Inconclusive results are not listed. Entries that show only a call come without a potency. Calls of active or inactive are those of the source. Calls come from the whole dose curve; as a rule, active = well fitted cell-killing curve with a large enough effect; inconclusive = small, poorly fitted or top-dose-only effect, or effect the other way; inactive = no such curve, though single readings can be large or run the other way.
Potency is the fitted concentration of half-maximal effect.

The first assay can be described thus: Quantitative High-Throughput drug screen in 47 multiple myeloma cell lines against the NCATS MIPE library collection: KMS12PE_JCRB cell viability assay (AID 1918972). Note: nearly all actives have a fitted effect of over 30% in size. To be noted: KMS12PE myeloma viability, CellTiter-Glo ATP, 48 h; series mostly up to 45.8 µM. Put shortly: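 Relative luminescence from CellTiter-Glo served as the viability signal, referenced to DMSO-treated (100%) and cell-free medium (0%) controls. Treatment lasted 48 hours at 37C with 500 cells per well.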
On to `CC(C)[C@H](N)C(=O)OCCOCn1cnc2c(=O)[nH]c(N)nc21`, for which the Potency was 23.5 µM (active). Still for that read-out and setting: the entry for `C=CCc1cc(OC)c(O)c(C(=O)NCCO)c1` is “inactive”; for `Nc1cc(C(Cl)=C(Cl)Cl)c(S(N)(=O)=O)cc1S(N)(=O)=O` it is “inactive”; for `COc1cc(OC)c(C(=O)CCCN2CCCC2)c(OC)c1` it is “inactive”. Same read-out and setting: the entry for `CN1C(C(=O)Nc2ccccn2)=C(O)c2sccc2S1(=O)=O` is “inactive”. Still for that read-out and setting: the entry for `CCN(CCO)CCCC(C)Nc1ccnc2cc(Cl)ccc12` (configuration not stated) is “inactive”; for `CC1(C)CCC(C)(C)c2cc(NC(=O)c3ccc(C(=O)O)cc3)ccc21` it is 20.9 µM (active). `COc1cc2nc(N3CCN(C(=O)C4CCCO4)CC3)nc(N)c2cc1OC` (configuration not stated): the Potency was 16.6 µM (active).

Consider `Cc1cccc(-c2[nH]ncc2-c2ccc3ncccc3n2)n1`, for which the Potency entry was “inactive”. `O=C1c2c(O)cc(O)cc2OC(c2ccc(O)c(O)c2)C1O` (configuration not stated): the Potency entry was “inactive”. With `COc1cc(C(C)=O)ccc1OCCCN1CCC(c2noc3cc(F)ccc23)CC1`, the Potency was 20.9 µM (active). Turning to `Cc1cccc(C)c1OCC(=O)N[C@@H](Cc1ccccc1)[C@@H](O)C[C@H](Cc1ccccc1)NC(=O)[C@H](C(C)C)N1CCCNC1=O`, the Potency was 6.62 µM (active). Regarding `CC(=O)N1CCN(c2ccc(OC[C@H]3CO[C@](Cn4ccnc4)(c4ccc(Cl)cc4Cl)O3)cc2)CC1`, the Potency was 5.26 µM (active).

Turning to `COc1ccc2cc([C@H](C)C(=O)O)ccc2c1`, the Potency result was “inactive”. Consider `CC(=O)NC[C@H]1CN(c2ccc(N3CCOCC3)c(F)c2)C(=O)O1`, for which the Potency entry is “inactive”. With `CS(=O)(=O)OCCCCOS(C)(=O)=O`, the Potency entry is “inactive”. Take `CN(c1nccc(=O)[nH]1)C1CCN(c2nc3ccccc3n2Cc2ccc(F)cc2)CC1`: the Potency entry was “inactive”. Regarding `CCCCC(CC)COC(=O)C(C#N)=C(c1ccccc1)c1ccccc1` (configuration not stated), the Potency result was “inactive”.

For the molecule `CN1CCC(=C2c3ccccc3CCc3sccc32)CC1`, the Potency is 23.5 µM (active). Same read-out and setting: the entry for `N[C@@H](Cc1cc(I)c(Oc2cc(I)c(O)c(I)c2)c(I)c1)C(=O)O` is “inactive”; for `CN(C)C(=O)[C@H](O)[C@H](Cc1ccccc1)NC(=O)c1cc2cc(Cl)ccc2[nH]1` it is 2.09 µM (active).

A further assay in a line: Quantitative High-Throughput drug screen in 47 multiple myeloma cell lines against the NCATS MIPE library collection: KMS20_JCRB cell viability assay (AID 1918973). Note: nearly all actives have a fitted effect of over 45% in size. To be noted: CellTiter-Glo ATP, 48 h; series mostly up to 45.8 µM. Summed up: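 CellTiter-Glo luminescence (ATP) after 48 h compound exposure, 37C/5% CO2; 500 cells/well; MIPE 4.0 approved/investigational drugs pinned in; DMSO = 100%, media only = 0% viability.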
For orientation: ATP-based viability assays read luminescence as a measure of living cells.
For the molecule `CC1=C(C)C(=O)C(C(CCCCCC(=O)O)c2ccccc2)=C(C)C1=O` (configuration not stated), the Potency result is “inactive”. For `CC(=O)O[C@H]1C(=O)[C@@]2(C)C([C@H](OC(=O)c3ccccc3)[C@]3(O)C[C@H](OC(=O)[C@H](O)[C@@H](NC(=O)c4ccccc4)c4ccccc4)C(C)=C1C3(C)C)[C@]1(OC(C)=O)CO[C@@H]1C[C@@H]2O` (some centres not stated), the Potency entry is “inactive”. With `CCc1nc(N)nc(N)c1-c1ccc(Cl)cc1`, the Potency result is “inactive”. Regarding `C[C@@H](N)C1CCC(C(=O)Nc2ccncc2)CC1` (some centres not stated), the Potency entry was “inactive”. As for `COc1cc(Nc2c(C#N)cnc3cc(OCCCN4CCN(C)CC4)c(OC)cc23)c(Cl)cc1Cl`, the Potency is 1.32 µM (active).

Regarding `CCN(CC)C(=S)SSC(=S)N(CC)CC`, the Potency was 0.001 µM (active). `CCN(CC)CCOc1ccc(Cc2ccccc2)cc1`: the Potency entry was “inactive”. Still for that read-out and setting: the figure for `CCOc1cc(CC(=O)N[C@@H](CC(C)C)c2ccccc2N2CCCCC2)ccc1C(=O)O` is 0.59 µM (active); for `COc1cc(C(C)=O)ccc1OCCCN1CCC(c2noc3cc(F)ccc23)CC1` it is 16.6 µM (active). Same read-out and setting: the figure for `CC(=O)N1CCN(c2ccc(OC[C@H]3CO[C@](Cn4ccnc4)(c4ccc(Cl)cc4Cl)O3)cc2)CC1` is 7.43 µM (active). Same read-out and setting: the entry for `CS(=O)(=O)OCCCCOS(C)(=O)=O` is “inactive”; for `CN(c1nccc(=O)[nH]1)C1CCN(c2nc3ccccc3n2Cc2ccc(F)cc2)CC1` it is 6.62 µM (active); for `CC(C)C[C@H](NC(=O)[C@H](Cc1ccccc1)NC(=O)c1cnccn1)B(O)O` it is 0.0148 µM (active). Turning to `CCCCC(CC)COC(=O)C(C#N)=C(c1ccccc1)c1ccccc1` (configuration not stated), the Potency result is “inactive”. Turning to `Cc1cccc(CN2CCN(C(c3ccccc3)c3ccc(Cl)cc3)CC2)c1` (configuration not stated), the Potency is 6.62 µM (active). Turning to `CN(C)C(=O)[C@H](O)[C@H](Cc1ccccc1)NC(=O)c1cc2cc(Cl)ccc2[nH]1`, the Potency was 7.43 µM (active).

For the origin of these results see PubChem BioAssay (NCATS).
